For some assays here: Results with a measured potency or affinity are listed apart.

Holding throughout (set-up): scale not given: direction of the effect not stated beside the values
For assay [1], the target named is Protein translocase subunit SecA (Escherichia coli (strain K12)) (UniProt P10408). Description: Assay to Identify E. coli SecA ATPase Inhibitors. To be noted: 30 µM. It is filed as functional.
For assay [2], the target named is T1, Ubiquitin-activating enzyme e1, putative (Leishmania donovani (strain BPK282A1)) (UniProt E9BSI1).
T1 sequence (whole entry): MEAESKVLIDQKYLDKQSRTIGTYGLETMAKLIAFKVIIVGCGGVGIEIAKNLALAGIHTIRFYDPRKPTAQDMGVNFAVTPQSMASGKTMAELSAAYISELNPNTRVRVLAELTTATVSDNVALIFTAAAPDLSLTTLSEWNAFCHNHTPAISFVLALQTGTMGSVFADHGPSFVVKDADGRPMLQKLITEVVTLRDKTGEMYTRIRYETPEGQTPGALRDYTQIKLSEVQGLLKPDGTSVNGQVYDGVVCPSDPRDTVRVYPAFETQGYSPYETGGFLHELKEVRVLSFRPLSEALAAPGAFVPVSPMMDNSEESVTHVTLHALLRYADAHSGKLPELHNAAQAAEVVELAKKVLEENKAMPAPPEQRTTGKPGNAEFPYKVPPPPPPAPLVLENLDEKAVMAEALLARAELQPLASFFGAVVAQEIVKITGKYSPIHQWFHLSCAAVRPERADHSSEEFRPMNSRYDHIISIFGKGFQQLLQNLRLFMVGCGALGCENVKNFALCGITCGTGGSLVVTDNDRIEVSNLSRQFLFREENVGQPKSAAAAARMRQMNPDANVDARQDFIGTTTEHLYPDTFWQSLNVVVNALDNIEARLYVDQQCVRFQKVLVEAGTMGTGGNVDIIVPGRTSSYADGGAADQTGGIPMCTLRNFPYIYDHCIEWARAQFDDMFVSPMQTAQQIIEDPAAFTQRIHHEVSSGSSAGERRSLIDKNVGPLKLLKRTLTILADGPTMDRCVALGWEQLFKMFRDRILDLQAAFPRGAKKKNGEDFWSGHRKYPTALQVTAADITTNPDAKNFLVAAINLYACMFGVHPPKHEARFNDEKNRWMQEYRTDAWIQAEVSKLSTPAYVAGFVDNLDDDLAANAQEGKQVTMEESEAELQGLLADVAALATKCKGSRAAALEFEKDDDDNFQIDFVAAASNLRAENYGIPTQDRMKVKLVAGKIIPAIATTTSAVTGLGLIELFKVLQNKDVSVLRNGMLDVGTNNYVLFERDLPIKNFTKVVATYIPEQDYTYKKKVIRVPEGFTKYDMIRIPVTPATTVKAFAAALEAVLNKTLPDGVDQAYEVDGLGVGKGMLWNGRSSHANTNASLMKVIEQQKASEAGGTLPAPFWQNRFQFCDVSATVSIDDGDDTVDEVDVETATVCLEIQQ
Description: Leishmania donovani Ubiquitin Activating Enzyme (LdE1). To be noted: 30 µM. The class given is functional.

Assay [3] concerns the target AMP-activated protein kinase, AMPK (Homo sapiens) (UniProt P54646+O43741+P54619+Q9UGJ0+Q9Y478+Q13131+Q9UGI9). Description: AMP-dependent Kinase enzyme assay. An in vitro enzyme assay that detects ADP turnover that is directly proportional to AMPK activity. This uses naive AMPK that is activated during the assay with MK-8722. It is filed as functional. To be noted: 30 µM.

Assay [4] has as its target Sialic acid-binding Ig-like lectin 9 (Homo sapiens) (UniProt Q9Y336). Description: Hs-Siglec9 ALPHAscreen SOP 20170721. As to conditions: 10 µM.
The subject of the next assay is Trypanosoma cruzi. Description: Trypanosoma cruzi phosphomannomutase and mannose-1-phosphate guanylyltransferase assay. It is filed as functional. As to conditions: 10 µM.
Assay [5] has as its target T2, Arginase-2, mitochondrial (Homo sapiens) (UniProt P78540).
T2 sequence (whole entry): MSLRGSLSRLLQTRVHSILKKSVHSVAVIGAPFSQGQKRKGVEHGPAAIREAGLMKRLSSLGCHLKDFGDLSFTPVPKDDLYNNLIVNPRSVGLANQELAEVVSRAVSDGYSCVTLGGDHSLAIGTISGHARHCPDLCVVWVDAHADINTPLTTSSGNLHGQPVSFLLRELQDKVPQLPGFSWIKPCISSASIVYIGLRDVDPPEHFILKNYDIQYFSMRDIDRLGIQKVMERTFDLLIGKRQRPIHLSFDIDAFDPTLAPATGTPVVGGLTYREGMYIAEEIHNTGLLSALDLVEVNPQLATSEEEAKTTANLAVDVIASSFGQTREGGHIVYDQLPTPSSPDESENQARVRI
Put plainly: in vitro enzyme assay to detect the production of urea directly proportional to the activity of Arginase II. Note: in the data most compounds retested in dose-response had high values. To be noted: 33.3 µM. It is filed as functional.

The target in assay [6] is T3, Proteasome subunit beta (Trypanosoma cruzi) (UniProt O96673).
T3 sequence (whole entry): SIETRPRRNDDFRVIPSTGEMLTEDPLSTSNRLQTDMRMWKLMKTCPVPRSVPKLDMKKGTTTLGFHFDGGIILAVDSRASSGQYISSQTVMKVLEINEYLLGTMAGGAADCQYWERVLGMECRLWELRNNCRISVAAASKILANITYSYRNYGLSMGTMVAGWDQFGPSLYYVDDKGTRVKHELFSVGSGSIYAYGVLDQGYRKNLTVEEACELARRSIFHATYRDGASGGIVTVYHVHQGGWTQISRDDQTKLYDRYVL
Put plainly: Trypanosoma cruzi proteasome chymotrypsin-like activity (TcProtChymo) assay. Note: in the data most compounds retested in dose-response had high values. The class given is functional. As to conditions: 9.37 µM.

The species entered for a further assay is Homo sapiens. Description: To identify inhibition of the IFN signalling (Jak-Stat) pathway via expression of an eGFP reporter gene under the control of an IFN-stimulated response element (ISRE) containing MxA promoter. The class given is functional. As to conditions: 30 µM.
For assay [7], the target named is T4, Tyrosyl-tRNA synthetase, putative (Trypanosoma cruzi (strain CL Brener)) (UniProt Q4DSP6).
T4 sequence (whole entry): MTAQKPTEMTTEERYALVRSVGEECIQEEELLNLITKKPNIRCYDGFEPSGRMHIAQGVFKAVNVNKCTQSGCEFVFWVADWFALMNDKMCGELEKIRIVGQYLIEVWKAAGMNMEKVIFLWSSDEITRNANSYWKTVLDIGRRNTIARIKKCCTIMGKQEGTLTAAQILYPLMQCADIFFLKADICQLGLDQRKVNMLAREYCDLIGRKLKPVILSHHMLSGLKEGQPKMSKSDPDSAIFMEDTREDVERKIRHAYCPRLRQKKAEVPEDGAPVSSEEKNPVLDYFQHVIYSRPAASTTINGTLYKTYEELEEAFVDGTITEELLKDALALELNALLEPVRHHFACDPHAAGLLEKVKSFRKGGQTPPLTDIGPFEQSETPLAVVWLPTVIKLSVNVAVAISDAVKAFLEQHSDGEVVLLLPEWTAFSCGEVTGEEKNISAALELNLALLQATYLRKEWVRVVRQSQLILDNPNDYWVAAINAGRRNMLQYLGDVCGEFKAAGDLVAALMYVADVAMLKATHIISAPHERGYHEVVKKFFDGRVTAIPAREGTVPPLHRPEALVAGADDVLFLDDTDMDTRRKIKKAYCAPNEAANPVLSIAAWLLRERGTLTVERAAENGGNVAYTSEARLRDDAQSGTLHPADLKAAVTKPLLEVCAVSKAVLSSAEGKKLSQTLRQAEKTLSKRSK
Put plainly: Trypanosoma cruzi tyrosyl tRNA synthetase (TcYRS) _High Tyrosine SOP. Note: in the data most compounds retested in dose-response had high values. To be noted: 30 µM. The class given is functional.

The target of assay [8] is T4, Tyrosyl-tRNA synthetase, putative (Trypanosoma cruzi (strain CL Brener)). Put plainly: Trypanosoma cruzi tyrosyl tRNA synthetase (TcYRS) SOP. The class given is functional. As to conditions: 30 µM.
The target in assay [9] is Chromo domain-containing protein 1 (Saccharomyces cerevisiae (strain ATCC 204508 / S288c) (Baker's yeast)) (UniProt P32657). Put plainly: ScCHD-1 Enzyme Inhibition Assay. Note: in the data most compounds retested in dose-response had high values. The class given is functional. To be noted: 30 µM.
Chromo domain-containing protein 1 (Saccharomyces cerevisiae (strain ATCC 204508 / S288c) (Baker's yeast)), sequence (P32657 whole entry, the tested form may be a part): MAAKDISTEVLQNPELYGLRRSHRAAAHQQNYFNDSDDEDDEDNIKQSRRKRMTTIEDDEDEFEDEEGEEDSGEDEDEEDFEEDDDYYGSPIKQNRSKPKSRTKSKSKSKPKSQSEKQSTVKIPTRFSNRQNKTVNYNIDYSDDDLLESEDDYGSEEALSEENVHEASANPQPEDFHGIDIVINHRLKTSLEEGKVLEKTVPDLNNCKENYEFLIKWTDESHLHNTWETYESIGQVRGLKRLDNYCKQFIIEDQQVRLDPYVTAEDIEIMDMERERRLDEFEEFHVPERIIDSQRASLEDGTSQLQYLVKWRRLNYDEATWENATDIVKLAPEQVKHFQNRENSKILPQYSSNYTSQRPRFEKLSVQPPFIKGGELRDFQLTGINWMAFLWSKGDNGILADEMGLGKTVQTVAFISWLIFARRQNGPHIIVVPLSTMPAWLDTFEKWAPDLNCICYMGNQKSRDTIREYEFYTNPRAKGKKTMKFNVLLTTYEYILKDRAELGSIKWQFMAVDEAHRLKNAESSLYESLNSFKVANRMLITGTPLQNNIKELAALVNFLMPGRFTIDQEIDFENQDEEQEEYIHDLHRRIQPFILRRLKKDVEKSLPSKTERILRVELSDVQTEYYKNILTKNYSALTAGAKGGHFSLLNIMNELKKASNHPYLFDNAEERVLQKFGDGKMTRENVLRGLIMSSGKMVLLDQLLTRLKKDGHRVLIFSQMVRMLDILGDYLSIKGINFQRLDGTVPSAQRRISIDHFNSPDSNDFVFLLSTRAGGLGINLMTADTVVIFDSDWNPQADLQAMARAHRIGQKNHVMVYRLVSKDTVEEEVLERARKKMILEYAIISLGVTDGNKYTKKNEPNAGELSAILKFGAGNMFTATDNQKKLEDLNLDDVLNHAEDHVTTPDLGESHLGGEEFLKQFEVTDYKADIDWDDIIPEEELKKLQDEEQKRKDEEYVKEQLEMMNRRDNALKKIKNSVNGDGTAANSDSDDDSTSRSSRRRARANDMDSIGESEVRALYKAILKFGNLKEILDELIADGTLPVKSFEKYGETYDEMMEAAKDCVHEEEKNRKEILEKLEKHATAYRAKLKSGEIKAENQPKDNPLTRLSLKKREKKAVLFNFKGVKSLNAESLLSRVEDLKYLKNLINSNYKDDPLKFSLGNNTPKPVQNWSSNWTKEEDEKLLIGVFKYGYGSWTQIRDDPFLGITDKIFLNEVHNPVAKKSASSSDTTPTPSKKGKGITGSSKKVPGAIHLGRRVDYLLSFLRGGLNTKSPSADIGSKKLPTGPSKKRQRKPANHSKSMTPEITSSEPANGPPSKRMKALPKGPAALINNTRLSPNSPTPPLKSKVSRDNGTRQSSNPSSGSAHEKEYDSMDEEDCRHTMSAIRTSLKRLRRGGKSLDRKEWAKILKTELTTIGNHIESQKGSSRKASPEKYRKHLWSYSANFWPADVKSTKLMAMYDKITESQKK

Sialic acid-binding Ig-like lectin 9 (Homo sapiens), sequence (Q9Y336 whole entry): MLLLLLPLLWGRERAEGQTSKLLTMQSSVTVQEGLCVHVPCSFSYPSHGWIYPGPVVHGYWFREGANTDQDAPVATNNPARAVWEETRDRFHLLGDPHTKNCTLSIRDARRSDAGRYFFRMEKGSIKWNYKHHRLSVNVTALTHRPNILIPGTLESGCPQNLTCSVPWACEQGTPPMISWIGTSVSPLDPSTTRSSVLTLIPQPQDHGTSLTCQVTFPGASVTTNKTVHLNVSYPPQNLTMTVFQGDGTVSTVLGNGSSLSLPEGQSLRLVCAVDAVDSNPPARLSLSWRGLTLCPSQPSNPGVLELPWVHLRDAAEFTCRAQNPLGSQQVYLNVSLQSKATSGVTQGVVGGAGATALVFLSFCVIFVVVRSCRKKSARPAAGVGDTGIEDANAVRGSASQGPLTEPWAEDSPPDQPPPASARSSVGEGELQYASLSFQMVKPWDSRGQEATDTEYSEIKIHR
Protein translocase subunit SecA (Escherichia coli (strain K12)), sequence (P10408 whole entry): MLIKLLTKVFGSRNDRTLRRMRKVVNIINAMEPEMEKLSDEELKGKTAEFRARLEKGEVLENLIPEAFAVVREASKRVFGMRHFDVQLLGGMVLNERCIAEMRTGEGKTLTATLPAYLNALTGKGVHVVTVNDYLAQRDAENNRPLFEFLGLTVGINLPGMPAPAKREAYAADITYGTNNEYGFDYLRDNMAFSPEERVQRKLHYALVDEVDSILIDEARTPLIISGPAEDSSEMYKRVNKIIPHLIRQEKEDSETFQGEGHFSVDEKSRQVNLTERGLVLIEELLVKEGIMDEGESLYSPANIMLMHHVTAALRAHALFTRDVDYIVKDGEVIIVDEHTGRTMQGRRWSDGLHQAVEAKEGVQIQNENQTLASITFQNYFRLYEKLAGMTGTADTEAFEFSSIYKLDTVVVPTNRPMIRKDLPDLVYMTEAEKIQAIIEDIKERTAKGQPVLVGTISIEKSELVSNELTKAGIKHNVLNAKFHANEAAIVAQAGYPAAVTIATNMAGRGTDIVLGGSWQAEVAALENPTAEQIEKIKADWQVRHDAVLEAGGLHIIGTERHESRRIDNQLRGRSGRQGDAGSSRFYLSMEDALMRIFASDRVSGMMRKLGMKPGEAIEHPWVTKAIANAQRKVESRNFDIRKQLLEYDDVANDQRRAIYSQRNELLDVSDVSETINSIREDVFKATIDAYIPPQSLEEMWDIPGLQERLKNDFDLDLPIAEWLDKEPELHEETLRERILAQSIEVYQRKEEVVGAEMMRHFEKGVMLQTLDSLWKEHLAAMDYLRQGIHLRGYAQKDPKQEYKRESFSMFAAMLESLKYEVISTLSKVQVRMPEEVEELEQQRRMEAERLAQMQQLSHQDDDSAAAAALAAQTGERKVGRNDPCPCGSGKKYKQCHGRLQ

In the case of `COC(=O)c1ccc(N2CCN(C(=O)c3cnn(C)c3)C(C)C2)cc1` (stereo not given), the Percent Effect in [1] is -5.55%; in [2] it was 17.7%; in [3], -10.6%; in assay [4], 11.1%; in the assay on Trypanosoma cruzi it was 6.14%; in assay [5], -1.52%. In addition, the Percent Effect in assay [6] is 11.9%; in the assay listed under Homo sapiens, 9.04%; in assay [7] it was 2.46%; in assay [8], 13.9%; in assay [9] it was -12.4%.
For `Cc1nn(C)c(C)c1NC(=O)CN1CCc2c(nc(C3CC3)n2C)C1`, the Percent Effect was 0.84% in assay [1]; -5.41% in assay [2]; 0.981% in assay [3]; 13.1% in assay [4]; 6.76% with Trypanosoma cruzi; -5.71% in assay [5]. For the same molecule, the Percent Effect is 4.14% in [6]; 1.97% in the assay filed under Homo sapiens; -0.529% in [7]; 7.32% in assay [8]; -8.76% in [9].
Consider `Cc1ccc(CN2CCC3(CC2)OC(C(=O)N(C)C)c2ccccc23)o1` (stereo not given), for which the Percent Effect is -0.000759% in assay [1]; 4% in [2]; -1.87% in [3]; -0.475% in assay [4]; -10.2% in the assay on Trypanosoma cruzi; -8.63% in assay [5]. The Percent Effect in assay [6] was 14.6%; in the assay filed under Homo sapiens it was 2.54%; in assay [7] it was 4.23%; in assay [8], 0%; in assay [9] it was -8.66%.
In the case of `O=C(CCc1ccccc1F)NS(=O)(=O)c1ccc2c(c1)OCCCO2`, the Percent Effect in assay [1] was -6.43%; in assay [2] it was 11.4%; in assay [3], 2.28%; in [4] it was 1.9%; with Trypanosoma cruzi, -0.923%; in assay [5] it was -4.95%. Besides, the Percent Effect in assay [6] was 9.09%; in the assay filed under Homo sapiens, 6.8%; in assay [7] it was 2.08%; in [8] it was 12.7%; in [9], -20.4%.
`CC(C)(C)c1nnc(CN2CCOC(Cn3cccn3)C2)o1` (stereo not given): the Percent Effect in [1] was -3.67%; in assay [2], 15.2%; in assay [3], -3.73%; in [4], 9.59%; in the assay on Trypanosoma cruzi it was 5.38%; in assay [5], 1.9%. Moreover, the Percent Effect in [6] was 5.16%; in the assay filed under Homo sapiens, 14.4%; in [7] it was 5.42%; in assay [8], 16.5%; in assay [9], -5.63%.
For the molecule `O=C(Cc1noc2ccccc12)N1CCCC1c1noc(C2CC2)n1` (stereo not given), the Percent Effect was 0.239% in assay [1]; -2.7% in assay [2]; -6.79% in assay [3]; 3.85% in [4]; -4.62% in the assay with Trypanosoma cruzi; 0% in assay [5]. The Percent Effect is 7.39% in assay [6]; 86.2% in the assay listed under Homo sapiens; 2.46% in assay [7]; -6.17% in assay [8]; 5.86% in assay [9].
Take `O=C1CC(c2ccccc2)c2c(n3ccsc3nc2=O)N1` (stereo not given): the Percent Effect was -4.74% in [1]; 17.3% in assay [2]; -7.29% in assay [3]; 1.39% in assay [4]; 2.16% with Trypanosoma cruzi; -6.87% in [5]. Moreover, the Percent Effect was 13.3% in assay [6]; 5.81% in the assay listed under Homo sapiens; 5.29% in assay [7]; 15.4% in [8]; -7.95% in assay [9].
As to `CCS(=O)(=O)c1ccc(N2CCC(NC(=O)CCC(C)C)CC2)cc1`, the Percent Effect in assay [1] is -1.62%; in assay [2] it was 10.7%; in assay [3], -6.1%; in [4], 12.2%; in the assay with Trypanosoma cruzi, 6.13%; in [5], 16.1%. Besides, the Percent Effect in [6] was 6.8%; in the assay listed under Homo sapiens it was 27.1%; in assay [7] it was 6.01%; in assay [8] it was 8.64%; in assay [9], -4.64%.
With `CN(C)S(=O)(=O)N1C[C@@H]2CC[C@H](C1)N(Cc1ccc3nsnc3c1)C2`, the Percent Effect in assay [1] was -6.44%; in assay [2], 9.72%; in [3], -22.2%; in assay [4], 43.5%; with Trypanosoma cruzi it was 3.21%; in assay [5], 21.2%. For the same molecule, the Percent Effect in [6] is 4.04%; in the assay filed under Homo sapiens it was 4.28%; in assay [7], 2.1%; in assay [8], 12.8%; in assay [9], -5.13%.
As for `Cn1ccnc1-c1cccc(NC(=O)NCCN2CCOCC2)c1`, the Percent Effect in assay [1] was -4.99%; in assay [2] it was 15.3%; in [3], -5.8%; in assay [4], 16.5%; in the assay on Trypanosoma cruzi, 4.57%; in assay [5] it was 16.3%. For the same molecule, the Percent Effect in assay [6] was 10.9%; in the assay listed under Homo sapiens, 9.44%; in assay [7] it was 5.26%; in [8] it was 10.3%; in assay [9], -4.33%.

The values above are taken from ChEMBL document CHEMBL3988442, “University of Dundee, Small-Polar-MMV Screening Library” (2021).
